Bioassay records as filed in PubChem.
RN4220 kill: kills Staphylococcus aureus RN4220; inhibition, % (test concentration not listed); S. aureus RN4220 growth, OD600, 16 h; AID 1259311; actives 0.33% (n = 330,000); in the data active means inhibition above about 85%;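 further: plate controls were untreated cells for no effect and reference antibiotic for full effect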
BioA inh: BioA (M. tuberculosis) enzyme inhibition; actives 0.096% (n = 360,000); inhibition, % at 9.99 µM; purified M. tuberculosis BioA enzyme, plate reader; in the data active means inhibition above about 40%
Y pestis TopoI: Y. pestis Topo-I inhibition via cleavage products; Y. pestis Topo-I cleavage product accumulation, plate reader; activity, % at 10 µM; actives 0.064% (n = 360,000); AID 504884; in the data active means activity above about 50%, passing the limit was not always enough
Mtb hypoxia inh: reduces hypoxia-regulated biosensor signal in M. tuberculosis. M. tuberculosis hypoxia-regulated fluorescent reporter, fluorescence. fluorescence inhibition, % (test concentration not listed). actives 0.1% (n = 300,000); in the data active means fluorescence inhibition mostly above about 23%, no sharp cut-off; inactive means mostly below about 17%
TcdB GH inh: inhibitors of Clostridioides difficile toxin B glycohydrolase | P18177 | TcdB glycohydrolase enzymatic assay, plate reader | inhibition, % at 9.99 µM | actives 0.24% (n = 350,000); in the data active means inhibition above about 10%
ugtP null kill: growth inhibition of S. aureus ugtP deletion strain; S. aureus RN4220 ugtP deletion, OD600 growth, 16 h; growth inhibition, % (no concentration beside the values); actives 0.54% (n = 330,000); in the data active means growth inhibition above about 68%;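 further: plate controls were untreated wells for no effect and antibiotic for full effect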
Numbers without * were called inactive. The list is not random: actives were taken first. Their share in the collection is about 0.75%.

`O=C(O)c1cccc(NC(=S)NN=Cc2ccccc2OCc2ccc(Br)cc2)c1` gave RN4220 kill 36.7, Mtb hypoxia inh 13.4 and ugtP null kill 25.2.
CC(C(=O)N1CCc2ccccc21)N1CCN(c2cccc(C(F)(F)F)c2)CC1 (centres undefined) was read as RN4220 kill -4.1, BioA inh 1.0, Y pestis TopoI 1.0, Mtb hypoxia inh 3.4, TcdB GH inh 0.7 and ugtP null kill 89.6*.
CCSc1nc(-c2ccccc2)nc2c1CCCC2 was read as RN4220 kill 4.5, BioA inh 1.5, Y pestis TopoI 8.6, Mtb hypoxia inh -4.4, TcdB GH inh 0.2 and ugtP null kill 88.3*.
Screening Cc1cc(CN2CCN(CCC#N)CC2)c(O)c(C2(C)CCCCC2)c1 returned RN4220 kill 16.4, BioA inh -3.2, Y pestis TopoI 3.4 and ugtP null kill 84.3*.
`O=C(CC=NOCc1ccc([N+](=O)[O-])cc1)Nc1ccc(Cl)cc1` gave RN4220 kill -0.8, Mtb hypoxia inh 3.3 and ugtP null kill -0.8.
For Cc1cccc(C=NNC(=O)c2cc3c(s2)-c2ccccc2CC3)c1 the results were RN4220 kill -20.9 and ugtP null kill 26.5.
For O=C(NC1CCC(=O)N(CCSc2ccc(Br)cc2)CC1)OCc1ccccc1 (centres undefined) the results were RN4220 kill 1.0, Mtb hypoxia inh -1.9 and ugtP null kill 6.2.
COc1ccccc1NC(=O)C(=O)NN=C(C)CC(=O)Nc1ccccc1C(F)(F)F was read as RN4220 kill 0.7, Mtb hypoxia inh -8.7 and ugtP null kill 5.1.
Screening O=C(Nc1cccc(Cl)c1N1CCCC1)c1ccc(Br)o1 returned RN4220 kill 2.9, BioA inh -0.6, Y pestis TopoI 9.1, Mtb hypoxia inh 15.6 and ugtP null kill 45.0.
`Cc1nn(C(C)C(=O)NC2C(=O)N3C(C(=O)O)=C(CSc4nnnn4C)CSC23)cc1Cl` (centres undefined) gave RN4220 kill 99.8*, BioA inh 0.4, Y pestis TopoI 2.5, TcdB GH inh 1.8 and ugtP null kill 98.6*.
`Cc1ccc(C2(C)NC(=O)N(CC(=O)N3c4ccccc4NC(=O)CC3C)C2=O)cc1` (centres undefined) gave RN4220 kill 2.0, BioA inh -1.8, Y pestis TopoI -7.8, Mtb hypoxia inh 13.1*, TcdB GH inh 1.3 and ugtP null kill -1.4.
Brc1ccc(-c2ccc(C=NNc3nc4ccccc4[nH]3)o2)cc1 was read as RN4220 kill 86.3*, Mtb hypoxia inh -6.6 and ugtP null kill 79.9.
`CCC(C)(C)c1ccc(OCCCC[n+]2ccc(C)cc2)c(C(C)(C)CC)c1` gave RN4220 kill 100.5* and ugtP null kill 100.4*.
`O=C(c1ccccc1)c1coc2ccc(O)c(Cl)c12` gave RN4220 kill 7.6, BioA inh 0.4, Y pestis TopoI -0.4, Mtb hypoxia inh 8.4, TcdB GH inh 12.2* and ugtP null kill 2.3.
Screening COc1ccc(Cl)cc1C1=CC(=O)CC(c2ccc(F)cc2)C1 (centres undefined) returned RN4220 kill -1.0, Mtb hypoxia inh 5.8 and ugtP null kill 0.6.
Screening CC1=C(C(=O)O)N2C(=O)C(NC(=O)Cc3ccccc3)C2SC1 (centres undefined) returned RN4220 kill 27.3, BioA inh 0.1, Y pestis TopoI 2.6, Mtb hypoxia inh -7.0, TcdB GH inh 0.2 and ugtP null kill 37.0.
For Cc1cccc(C2(c3cccc(C)c3)OC(=O)c3ccccc32)c1 the results were RN4220 kill -10.6, BioA inh -3.3, Y pestis TopoI 0.2, Mtb hypoxia inh 4.7 and ugtP null kill 82.2*.
Screening Cc1ccc(C(=O)c2coc3ccc(O)c(Cl)c23)cc1 returned RN4220 kill 5.0, BioA inh 2.4, Y pestis TopoI 0.4, Mtb hypoxia inh -2.2 and ugtP null kill 10.7.
`Cc1ccc(C)c(N2CCN(C(=O)c3ccc(CS(=O)Cc4ccc(Cl)cc4)o3)CC2)c1` (centres undefined) gave RN4220 kill -2.9, BioA inh 2.9, Y pestis TopoI 14.0, Mtb hypoxia inh 1.8, TcdB GH inh 1.0 and ugtP null kill 49.0.
`O=C(c1ccc(Br)cc1)C(CN1CCOCC1)c1ccccc1` (centres undefined) gave RN4220 kill 92.8*, BioA inh -0.7, Y pestis TopoI 17.8, Mtb hypoxia inh 14.1, TcdB GH inh 0.2 and ugtP null kill 100.2*.
`COc1ccc(OCC(=O)Nc2ccc(N3CCOCC3)c(Cl)c2)cc1` gave RN4220 kill 2.6, BioA inh -3.2, Y pestis TopoI 10.5 and ugtP null kill 3.4.
For CCOc1c2ccc(C(=O)NCCCCc3ccccc3)cc2nn1C the results were RN4220 kill -2.9, BioA inh -0.5, Y pestis TopoI 36.6, Mtb hypoxia inh 3.8, TcdB GH inh 0.2 and ugtP null kill 12.2.
Screening Cc1ccc(SCC(=O)NCCC2=CCCCC2)cc1 returned RN4220 kill 3.3, BioA inh -4.8, Y pestis TopoI 51.3*, Mtb hypoxia inh 5.7 and ugtP null kill -3.2.
COc1cc(/C=C/c2ccc3cccc([N+](=O)[O-])c3n2)ccc1OCC(=O)O was read as RN4220 kill 3.7, BioA inh 3.8, Y pestis TopoI 5.2, Mtb hypoxia inh 6.1, TcdB GH inh 0.4 and ugtP null kill 6.9.
NC(=O)NN=Cc1cn(CC(=O)Nc2ccc(F)cc2)c2ccccc12 was read as RN4220 kill 6.6, Mtb hypoxia inh 70.1* and ugtP null kill 5.0.
For COc1cccc(C=NNC(=O)c2cc(OCC(F)(F)F)ccc2OCC(F)(F)F)c1 the results were RN4220 kill 2.3 and ugtP null kill 2.9.
For O=C(Nc1ccccc1)NC1(C(=O)NCc2ccc3c(c2)OCO3)CCCCC1 the results were RN4220 kill 9.1, BioA inh -4.6, Y pestis TopoI -7.7, Mtb hypoxia inh -7.6 and ugtP null kill 99.8*.
For COc1ccc(/C=N/N=C2/NC(=O)C(CC(=O)NC(N)=O)S2)cc1 (centres undefined) the results were BioA inh -1.0, Y pestis TopoI -2.8 and TcdB GH inh 10.6*.
For CCSc1nnc(NC(=O)[C@H](C)N2C(=O)C3CC=CCC3C2=O)s1 (some centres undefined) the results were RN4220 kill 0.0, BioA inh -2.9, Y pestis TopoI 3.4, Mtb hypoxia inh 29.9*, TcdB GH inh 1.9 and ugtP null kill 5.1.
For CCOc1cc(C=NNC(=O)Cn2nc([N+](=O)[O-])cc2C)ccc1OCc1cccc2ccccc12 the results were RN4220 kill -6.6 and ugtP null kill -10.9.
Screening CN(C)CCSc1nc(-c2ccccc2)nc2c1CCCC2 returned RN4220 kill 2.1, BioA inh -0.5, Y pestis TopoI 5.3, Mtb hypoxia inh 20.5, TcdB GH inh 0.3 and ugtP null kill 2.5.
Screening COc1ccc(-c2c(-c3ccccc3OC)sc3ccccc23)cc1OC returned RN4220 kill -0.5, BioA inh 0.0, Y pestis TopoI 20.8, Mtb hypoxia inh 2.1, TcdB GH inh 0.8 and ugtP null kill 12.3.
For COc1ccc(-c2csc(Nc3ccc(S(=O)(=O)Nc4cc(OC)nc(OC)n4)cc3)n2)cc1 the results were RN4220 kill 4.9, BioA inh 3.6, Y pestis TopoI -2.0, Mtb hypoxia inh 0.0 and ugtP null kill 19.7.
